Results on 39 molecules are retold here after PubChem BioAssay (Tox21).

Records with an inconclusive call do not appear. A call without a number means that no potency is given here. The source made the active and inactive calls. Calls come from the whole dose curve; as a rule, active = well fitted curve in the direction sought with a large enough effect in the repeat runs; inconclusive = weak or mixed curves; inactive = no such curve, though single readings can be large; an effect the other way counts as inactive or inconclusive.
Potency is the fitted concentration of half-maximal effect.

Chain of Luciferin 4-monooxygenase (Photinus pyralis) (P08659 whole entry, looked up): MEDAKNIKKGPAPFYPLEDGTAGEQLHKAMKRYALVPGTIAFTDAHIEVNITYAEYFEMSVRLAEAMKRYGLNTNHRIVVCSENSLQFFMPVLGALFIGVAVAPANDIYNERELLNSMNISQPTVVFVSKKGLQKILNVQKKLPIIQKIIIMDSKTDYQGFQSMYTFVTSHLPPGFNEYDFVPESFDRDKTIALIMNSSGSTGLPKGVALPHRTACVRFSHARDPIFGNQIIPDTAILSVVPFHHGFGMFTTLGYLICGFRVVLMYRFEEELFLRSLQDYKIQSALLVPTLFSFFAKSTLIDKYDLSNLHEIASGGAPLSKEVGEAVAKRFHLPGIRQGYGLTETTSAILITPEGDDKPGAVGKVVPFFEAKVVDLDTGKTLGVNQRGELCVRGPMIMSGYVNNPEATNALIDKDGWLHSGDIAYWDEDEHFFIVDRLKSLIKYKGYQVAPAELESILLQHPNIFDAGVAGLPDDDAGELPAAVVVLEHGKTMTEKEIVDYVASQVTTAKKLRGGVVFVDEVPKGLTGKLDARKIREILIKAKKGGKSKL

System in the first test: not listed separately
As to the kind of experiment: qHTS assay to identify small molecule antagonists of the estrogen related receptor (ERR) signaling pathway from Tox21 library - cell viability counter screen (AID 1224834). Note: nearly all actives have a fitted effect of over 30% in size. The following applies: ERR reporter cells viability, CellTiter-Fluor, 17.5 h; series mostly up to 92.4 µM. The gist of the method:
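After 17.5 h of compound exposure at 37 C, ERR cells are incubated with CellTiter-Fluor for 30 min and fluorescence intensity serves as the viability measure.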
(In general: Quantitative high-throughput screening tests each substance at several concentrations.)
Consider `CCOC(=O)c1ccc(NC(=O)CN2CCCCC2)cc1`, for which the Potency result was “inactive”.
Same read-out and setting: to `C[C@@H]1[C@H](O)[C@@H](C)/C=C/C=C\C=C\C=C\C=C\C=C\C=C\[C@H](O[C@@H]2O[C@H](C)[C@@H](O)[C@H](N)[C@@H]2O)C[C@@H]2O[C@](O)(C[C@@H](O)C[C@@H](O)[C@H](O)CC[C@@H](O)C[C@@H](O)CC(=O)O[C@H]1C)C[C@H](O)[C@H]2C(=O)O` (stereo in doubt) belongs 61.1 µM (active); to `CCOc1ncc(F)c(=O)[nH]1`, “inactive”; to `CC1CCC(C(C)CS)CC1S` (stereo not drawn), “inactive”.
Regarding `O=CNNC=O`, the Potency result is “inactive”.
As for `CC[C@H]1OC(=O)[C@H](C)[C@@H](O[C@H]2C[C@@](C)(OC)[C@@H](O)[C@H](C)O2)[C@H](C)[C@@H](O[C@@H]2O[C@H](C)C[C@H](N(C)C)[C@H]2O)[C@](C)(O)C[C@@H](C)/C(=N\OCOCCOC)[C@H](C)[C@@H](O)[C@]1(C)O`, the Potency is 14.3 µM (active).
As for `CCN(CC)c1ccc(C(=C2C=CC(=[N+](CC)CC)C=C2)c2ccc(S(=O)(=O)O)cc2S(=O)(=O)[O-])cc1`, the Potency was 21.7 µM (active).
The same measure, in the same setting: to `O=C(/C=C/c1ccc([N+](=O)[O-])cc1)c1ccccc1` belongs 54.6 µM (active); to `Nc1nc(-c2ccc([N+](=O)[O-])cc2)cs1`, “inactive”.
For `Cc1oc(=O)oc1COC(=O)[C@@H]1N2C(=O)[C@@H](NC(=O)[C@H](N)c3ccccc3)[C@H]2SC1(C)C`, the Potency entry is “inactive”.
Regarding `CC(C)(C)S`, the Potency result is “inactive”.
`C1=CCC2CC=CC2C1` (stereo not drawn): the Potency entry was “inactive”.
Turning to `COc1cc(OC)c2ccc(=O)oc2c1`, the Potency result is “inactive”.
Regarding `CC(C)C1CCC(C(=O)N[C@H](Cc2ccccc2)C(=O)O)CC1` (stereo partly drawn), the Potency result was “inactive”.
As for `CCCCCCOC(=O)CCCCC`, the Potency entry is “inactive”.
In the case of `C[C@@H]1C[C@H]2[C@@H]3CCC4=CC(=O)C=C[C@]4(C)[C@@]3(F)[C@@H](O)C[C@]2(C)[C@@]1(O)C(=O)COP(=O)(O)O`, the Potency result was “inactive”.
The same measure, in the same setting: to `CO[C@@H]1[C@@H](OC)[C@H](C)[C@@](O)(CC(=O)O)O[C@H]1[C@H](C)[C@H]1O[C@@]2(CC[C@@](C)([C@H]3CC[C@@](C)([C@@H]4O[C@@H]([C@H]5O[C@](C)(O)[C@H](C)C[C@@H]5C)C[C@@H]4OC4C[C@H](OC)[C@@H](OC)[C@H](C)O4)O3)O2)C[C@H](O)[C@H]1C` (stereo partly drawn) belongs 0.944 µM (active).
The same measure, in the same setting: then `CCCCCCCCCCCCCCCC(=O)OCC`, with “inactive”; and `CC(C)COC(=O)c1ccc(O)cc1`, with “inactive”; and `COc1ccc(C(=O)NCc2ccc(OCCN(C)C)cc2)cc1OC`, with “inactive”.
As to `CC(=O)NNC(C)=O`, the Potency entry is “inactive”.
For `CCC(CO)(CO)CO`, the Potency result is “inactive”.
Regarding `COc1ccc(-n2nc(C(F)F)cc2-c2ccc(S(C)=O)cc2)cc1` (stereo not drawn), the Potency entry was “inactive”.
The same measure, in the same setting: then `O=C(O)c1cc(Cl)cc(Cl)c1O`, with “inactive”.
On to `C=CC(=O)NC(C)C`, for which the Potency result is “inactive”.
As to `CC(=O)OCCC(C)CC(C)(C)C` (stereo not drawn), the Potency entry is “inactive”.
In the case of `CCCCOC(=O)CCCCC(=O)OCCCC`, the Potency entry was “inactive”.
As for `CCCCC(CC)COS(=O)(=O)O` (stereo not drawn), the Potency result is “inactive”.
Consider `COC(C)(C)OC`, for which the Potency result was “inactive”.
As to `COc1ccc(C2C(=O)c3ccccc3C2=O)cc1`, the Potency result was “inactive”.
Still for that read-out and setting: to `Cc1ccc(S(=O)(=O)NC(=O)NC2CCCCC2)cc1` belongs “inactive”; to `CC1=CC[C@@]23C[C@@H]1C(C)(C)[C@@H]2CC[C@H]3C`, “inactive”; to `CCCCCCC(O)CCOC(C)=O` (stereo not drawn), “inactive”.
As for `CC(=O)C(=O)CC(C)C`, the Potency entry is “inactive”.
Still for that read-out and setting: to `O=C(O)CCS` belongs “inactive”.
With `CC(=O)c1ccc[nH]1`, the Potency result is “inactive”.
For the molecule `CC(C)(O)CCc1ccccc1`, the Potency result is “inactive”.
For `COc1ccc(C)cc1`, the Potency entry was “inactive”.
With `CCN(CC)C(=O)N1CCN(C)CC1`, the Potency entry is “inactive”.

A further test deals with Luciferin 4-monooxygenase (Photinus pyralis) (UniProt P08659). As to the kind of experiment: qHTS assay to identify small molecule inhibitors of firefly luciferase (AID 1224835). Note: nearly all actives have a fitted effect of over 25% in size. The following applies: purified P. pyralis luciferase, luminescence inhibition; series mostly up to 115 µM. The gist of the method:
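Inhibition of purified Photinus luciferase is measured by luminescence. Substrate levels (D-luciferin, ATP) sit at their KM values. Each compound is tested in a concentration series.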
As for `CCOC(=O)c1ccc(NC(=O)CN2CCCCC2)cc1`, the Potency result is “inactive”.
Take `C[C@@H]1[C@H](O)[C@@H](C)/C=C/C=C\C=C\C=C\C=C\C=C\C=C\[C@H](O[C@@H]2O[C@H](C)[C@@H](O)[C@H](N)[C@@H]2O)C[C@@H]2O[C@](O)(C[C@@H](O)C[C@@H](O)[C@H](O)CC[C@@H](O)C[C@@H](O)CC(=O)O[C@H]1C)C[C@H](O)[C@H]2C(=O)O` (stereo in doubt): the Potency entry is “inactive”.
As for `CCOc1ncc(F)c(=O)[nH]1`, the Potency result was “inactive”.
Turning to `CC1CCC(C(C)CS)CC1S` (stereo not drawn), the Potency result was “inactive”.
In the case of `O=CNNC=O`, the Potency entry was “inactive”.
In the case of `CC[C@H]1OC(=O)[C@H](C)[C@@H](O[C@H]2C[C@@](C)(OC)[C@@H](O)[C@H](C)O2)[C@H](C)[C@@H](O[C@@H]2O[C@H](C)C[C@H](N(C)C)[C@H]2O)[C@](C)(O)C[C@@H](C)/C(=N\OCOCCOC)[C@H](C)[C@@H](O)[C@]1(C)O`, the Potency result was “inactive”.
For the molecule `CCN(CC)c1ccc(C(=C2C=CC(=[N+](CC)CC)C=C2)c2ccc(S(=O)(=O)O)cc2S(=O)(=O)[O-])cc1`, the Potency was 8.94 µM (active).
Regarding `O=C(/C=C/c1ccc([N+](=O)[O-])cc1)c1ccccc1`, the Potency is 1.13 µM (active).
As for `Nc1nc(-c2ccc([N+](=O)[O-])cc2)cs1`, the Potency result is “inactive”.
Take `Cc1oc(=O)oc1COC(=O)[C@@H]1N2C(=O)[C@@H](NC(=O)[C@H](N)c3ccccc3)[C@H]2SC1(C)C`: the Potency entry was “inactive”.
Same read-out and setting: to `CC(C)(C)S` belongs “inactive”; to `C1=CCC2CC=CC2C1` (stereo not drawn), “inactive”; to `COc1cc(OC)c2ccc(=O)oc2c1`, “inactive”.
The same measure, in the same setting: then `CC(C)C1CCC(C(=O)N[C@H](Cc2ccccc2)C(=O)O)CC1` (stereo partly drawn), with “inactive”.
Turning to `CCCCCCOC(=O)CCCCC`, the Potency result is “inactive”.
Regarding `C[C@@H]1C[C@H]2[C@@H]3CCC4=CC(=O)C=C[C@]4(C)[C@@]3(F)[C@@H](O)C[C@]2(C)[C@@]1(O)C(=O)COP(=O)(O)O`, the Potency entry is “inactive”.
For `CO[C@@H]1[C@@H](OC)[C@H](C)[C@@](O)(CC(=O)O)O[C@H]1[C@H](C)[C@H]1O[C@@]2(CC[C@@](C)([C@H]3CC[C@@](C)([C@@H]4O[C@@H]([C@H]5O[C@](C)(O)[C@H](C)C[C@@H]5C)C[C@@H]4OC4C[C@H](OC)[C@@H](OC)[C@H](C)O4)O3)O2)C[C@H](O)[C@H]1C` (stereo partly drawn), the Potency result was “inactive”.
For the molecule `CCCCCCCCCCCCCCCC(=O)OCC`, the Potency result is “inactive”.
In the case of `CC(C)COC(=O)c1ccc(O)cc1`, the Potency is 44.7 µM (active).
For `COc1ccc(C(=O)NCc2ccc(OCCN(C)C)cc2)cc1OC`, the Potency entry was “inactive”.
In the case of `CC(=O)NNC(C)=O`, the Potency result is “inactive”.
The same measure, in the same setting: then `CCC(CO)(CO)CO`, with “inactive”; and `COc1ccc(-n2nc(C(F)F)cc2-c2ccc(S(C)=O)cc2)cc1` (stereo not drawn), with “inactive”.
On the same count and under the same terms, to `O=C(O)c1cc(Cl)cc(Cl)c1O` belongs “inactive”; to `C=CC(=O)NC(C)C`, “inactive”.
For `CC(=O)OCCC(C)CC(C)(C)C` (stereo not drawn), the Potency entry was “inactive”.
`CCCCOC(=O)CCCCC(=O)OCCCC`: the Potency entry was “inactive”.
`CCCCC(CC)COS(=O)(=O)O` (stereo not drawn): the Potency result is “inactive”.
In the case of `COC(C)(C)OC`, the Potency entry was “inactive”.
The same measure, in the same setting: then `COc1ccc(C2C(=O)c3ccccc3C2=O)cc1`, with 3.09 µM (active); and `Cc1ccc(S(=O)(=O)NC(=O)NC2CCCCC2)cc1`, with “inactive”.
With `CC1=CC[C@@]23C[C@@H]1C(C)(C)[C@@H]2CC[C@H]3C`, the Potency result is “inactive”.
`CCCCCCC(O)CCOC(C)=O` (stereo not drawn): the Potency entry is “inactive”.
As to `CC(=O)C(=O)CC(C)C`, the Potency result is “inactive”.
On to `O=C(O)CCS`, for which the Potency result was “inactive”.
For the molecule `CC(=O)c1ccc[nH]1`, the Potency entry is “inactive”.
Still for that read-out and setting: to `CC(C)(O)CCc1ccccc1` belongs “inactive”; to `COc1ccc(C)cc1`, “inactive”; to `CCN(CC)C(=O)N1CCN(C)CC1`, “inactive”.
